Assay outcomes: PubChem BioAssay, several laboratories
ATG4B inh – blocks human ATG4B protease cleavage of LC3 substrate; ATG4B cleavage of LC3-PLA2, NBD-HPC fluorescence, 1 h; 340,000 tested, 0.51% active; inhibition, % at 8.33 µM; AID 504462; in the data active = inhibition above about 40%
Target sequence (Q9Y4P1 whole entry, looked up): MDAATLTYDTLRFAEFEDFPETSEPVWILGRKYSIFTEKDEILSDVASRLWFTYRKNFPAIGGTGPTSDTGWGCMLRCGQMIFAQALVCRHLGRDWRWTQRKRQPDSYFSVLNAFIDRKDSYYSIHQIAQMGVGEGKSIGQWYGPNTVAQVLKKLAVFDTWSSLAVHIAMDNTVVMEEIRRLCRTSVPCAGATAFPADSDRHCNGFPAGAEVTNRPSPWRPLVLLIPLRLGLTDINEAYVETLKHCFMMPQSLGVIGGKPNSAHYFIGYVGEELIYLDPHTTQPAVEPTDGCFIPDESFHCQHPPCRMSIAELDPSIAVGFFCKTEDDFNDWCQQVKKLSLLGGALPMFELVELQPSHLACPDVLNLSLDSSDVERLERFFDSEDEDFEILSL
PAFAH1B2 FP inh – blocks human PAF acetylhydrolase 1b catalytic subunit 2; inhibition, % at 3.39 µM; recombinant PAFAH1B2, FP-rhodamine activity probe, fluorescence polarization; 340,000 tested, 1.2% active; P68402;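 active = inhibition above the mean of all tested compounds plus 3 SD, cut at about 24% in these data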;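 also: 0% = enzyme with DMSO and 100% = wells lacking PAFAH1B2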
DAGLB inhibitor – blocks human DAGLB lipase activity | AID 504411 | Q8NCG7 | inhibition, % at 5.17 µM | 340,000 tested, 0.059% active | HEK293T DAGLB membrane lysate, EnzChek fluorogenic substrate; in the data active = inhibition above about 34%;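 also: 0% = enzyme with vehicle and 100% = wells lacking enzyme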
PAFAH2 inh – PAFAH2 (human) inhibition | inhibition, % at 3.39 µM | Q99487 | 340,000 tested, 0.99% active | recombinant PAFAH2, FP-rhodamine activity probe, fluorescence polarization | AID 492956;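 active = inhibition above the mean over all tested compounds plus 3 SD, cut at about 30% in these data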;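 also: inhibitors block probe labeling of enzyme so polarization drops; 0% = enzyme with DMSO and 100% = wells lacking PAFAH2 protein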
pPAFAH inh – inhibitors of human plasma PAF acetylhydrolase (pPAFAH); Q13093; recombinant pPAFAH, FP-rhodamine probe fluorescence polarization; inhibition, % at 3.39 µM; 330,000 tested, 1.5% active;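 active = inhibition above the mean inhibition across the screen plus 3 SD, cut at about 25% in these data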;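 also: inhibitors block binding of the rhodamine activity-based probe so polarization drops; 0% = enzyme with DMSO and 100% = wells lacking pPAFAH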
PAFAH1B3 inh – blocks human PAF acetylhydrolase 1B catalytic subunit 3; Q15102; recombinant PAFAH1B3, FP-rhodamine probe, fluorescence polarization; inhibition, % at 3.39 µM; 340,000 tested, 0.28% active;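 active = inhibition above the screen-wide average of all tested compounds plus 3 SD, cut at about 25% in these data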;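 also: 0% = enzyme with DMSO only and 100% = wells lacking PAFAH1B3 protein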
Target sequence (Q15102 whole entry, looked up): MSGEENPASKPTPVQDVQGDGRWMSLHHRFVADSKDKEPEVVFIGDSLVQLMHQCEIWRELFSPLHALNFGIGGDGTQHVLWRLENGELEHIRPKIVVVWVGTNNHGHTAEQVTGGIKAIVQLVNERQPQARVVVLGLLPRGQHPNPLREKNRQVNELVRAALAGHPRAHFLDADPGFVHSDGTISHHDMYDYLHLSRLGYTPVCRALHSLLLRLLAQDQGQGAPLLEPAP
ATG4B confirm – ATG4B (human) inhibition, single-dose confirmed; 320 tested, 92% active; shares compounds with ATG4B inh; ATG4B protease fluorescent substrate cleavage assay; inhibition, % at 8.33 µM; in the data active = inhibition above about 39%
PLA2 counter – inhibits human PLA2, flagging false ATG4B inhibitors | shares compounds with ATG4B inh | 1,600 tested, 66% active | purified PLA2, NBD-C6-HPC fluorescence, 45 min | inhibition, % at 8.33 µM; in the data active = inhibition above about 50%
An asterisk follows results filed as active; x = not tested or not shown. Most compounds without a hit are left out; they make up all but 3% or so of the library.

SMILES	ATG4B inh	PAFAH1B2 FP inh	DAGLB inhibitor	PAFAH2 inh	pPAFAH inh	PAFAH1B3 inh	PLA2 counter	others
Nc1ccccc1SCC1CSc2nc3ccccc3c(=O)n21 (stereo not drawn)	-5	-7	-2	4	4	1	x
COc1ccc(OC)c(/C=C2\S/C(=N/NC(=O)c3ccc4ccccc4c3)NC2=O)c1	79*	12	20	25	18	13	83*
O=S(=O)(c1ccc(F)cc1)N1CCN=C1SCc1cccnc1	-2	8	-2	6	-2	2	x
CCCOc1ccc(C2=NNC(c3cccs3)=Nc3ccc(OC)cc32)cc1	49*	-4	-5	2	2	9	77*
Fc1ccc(Nc2nc(N/N=C/c3ccco3)nc(N3CCCCC3)n2)cc1	64*	0	-4	0	3	9	78*
CC(C)(C)C(=O)NNC(=O)C1CC1(c1ccccc1)c1ccccc1 (stereo not drawn)	6	2	1	-5	2	8	x
Cc1ccc(S(=O)(=O)/N=C2/NC(=O)/C(=C\c3cc(Br)cc(Br)c3O)S2)cc1	73*	-21	21	-46	x	-54	60*
CCN(CC)CC(=O)NCC1(c2ccccc2)CCOCC1	-9	9	2	1	-1	-2	x
O=C1N[C@@H](c2ccccc2)COC(=O)[C@@H](Cc2ccc(F)cc2)C/C=C\C[C@@H]1CC(=O)N(CCO)Cc1ccccc1	50*	-6	1	2	9	7	54*
COC(=O)CSc1ccc(S(=O)(=O)N2CCOCC2)cc1[N+](=O)[O-]	2	6	0	3	1	6	x
C/C(=C/CCC(C)[C@H]1CC[C@@]2(C)C3=C(CC[C@]12C)[C@@]1(C)CCC(=O)C(C)(C)[C@@H]1CC3)C(=O)O (stereo partly drawn)	46*	8	-1	-1	2	12	29	ATG4B confirm=79*
O=C(c1ccc(Cl)cc1)c1oc2ccccc2c1CS(=O)c1ccccc1 (stereo not drawn)	54*	6	-6	-2	3	5	59*
COc1ccccc1Nc1cc2cc(Br)ccc2c(=O)[nH]1	66*	6	-15	13	16	25	5
COCCNc1oc(/C=C/c2ccccc2OC)nc1S(=O)(=O)c1ccccc1	-9	4	-2	4	5	-3	x
C/C=C/C1=CC(=O)C[C@H](c2ccc3c(c2)OCO3)C1	-11	-3	-3	7	8	3	x
Clc1ccc(/C=N/Nc2nnc(-c3ncc[nH]3)c3ccccc23)cc1	79*	3	1	-8	8	8	82*
COc1ccc(C(=O)CSc2nc(C)cc(=O)[nH]2)cc1C	0	0	-3	1	6	10	x
COCCCNC(=S)N1CCN(c2nc(C)nc3sc4c(c23)CCCC4)CC1	47*	3	-1	-1	8	3	63*
COc1ccc(Br)cc1/C=C(\C(=O)O)c1ccc(S(=O)(=O)N2CCCCC2)s1	84*	-16	8	8	-1	-6	87*
Cc1ccc(C(=O)OCC(=O)N(C)c2c(N)n(Cc3ccccc3)c(=O)[nH]c2=O)s1	-10	4	1	7	1	9	x
O=C(c1cc(-c2ccco2)on1)N1CCc2ccccc2C1	46*	4	10	0	30*	-9	58*
COc1cccc(-c2ccc3ncnc(NCc4cccc(C)c4)c3c2)c1	40*	-4	-4	-21	0	1	50
COc1ccc(NS(=O)(=O)c2ccc(NC(C)=O)cc2)nn1	7	x	x	x	3	x	x
COc1ccc(-n2c(CCc3ccccc3)nnc2SCC(=O)c2ccccc2)cc1	60*	9	-1	-9	4	4	61*
Cc1cc([N+](=O)[O-])nn1CCCC(=O)Nc1cc(Oc2ccc(F)cc2)cc([N+](=O)[O-])c1	61*	1	-2	3	7	4	62*
SMILES	ATG4B inh	PAFAH1B2 FP inh	DAGLB inhibitor	PAFAH2 inh	pPAFAH inh	PAFAH1B3 inh	PLA2 counter	others
COc1ccc(/C=N\NC(=S)SCN2C(=O)C3CCC(C)(C2=O)C3(C)C)cc1 (stereo not drawn)	-16	1	0	12	7	4	x
COc1ccc(CNC(=O)c2ccc(S(=O)(=O)N3CC(C)CC(C)C3)cc2)cc1OC (stereo not drawn)	-9	0	0	5	x	-4	x
O=[N+]([O-])c1ccc(N=Nc2ccc(O)c3ccccc23)cc1	2	-5	16	-9	x	9	x
O=S(=O)(Nc1ccc(-c2ccccc2)cc1)c1ccccc1	-14	1	-4	-1	x	-7	x
CC(C)c1ccc(NC2CCCN(C(=O)c3ccoc3)C2)cc1 (stereo not drawn)	56*	2	-3	4	2	8	60*
CN1/C(=C\C(=S)NC(=O)c2ccccc2Cl)C(C)(C)c2ccccc21	49*	-5	15	-15	-4	-9	40
Cc1ccc(Oc2cc(NC(=O)CCCn3nc([N+](=O)[O-])c(Cl)c3C)cc([N+](=O)[O-])c2)cc1	89*	4	-4	-11	5	-2	92*
Cc1ccc(NC(=S)NCc2ccccc2)cc1S(=O)(=O)N1CCCCC1	57*	6	-2	-10	-1	13	75*
CN(C(=O)c1ccc(NC(=O)Cc2cccc(NC(=O)C3CCN(C(=O)c4ccccc4)CC3)c2)cc1)C1CCCC1	-10	3	0	4	-3	4	x
O=C(/C=C/c1ccccc1O)c1ccc(Cl)cc1	69*	4	1	-5	7	4	88*
C#CCOCCOCCOCCNc1nc(N2CCN(C(=O)Cn3cc(CCCN=C(N)N)nn3)CC2)nc(N2CCN(C(=O)[C@H](CCCCN)n3cc(CCCC)nn3)CC2)n1	-4	1	2	-14	4	-1	x
Cc1ccc(CNC(=O)CN(C)S(=O)(=O)c2cccc3cccnc23)cc1	-4	3	0	5	-4	0	x
Nn1c(-c2ccco2)n[nH]c1=S	2	-3	-3	-2	0	6	x
O=C(COC(=O)CNC(=O)c1ccccc1F)NC12CC3CC(CC(C3)C1)C2	3	2	-2	-1	6	2	x
COc1ccc(C(=O)COC(=O)/C=C/c2ccccc2[N+](=O)[O-])cc1	17	6	2	3	18	3	x
CC1CCCCC1NC(=O)COC(=O)c1ccccn1 (stereo not drawn)	-8	0	1	-5	-3	1	x
CCOC(=O)c1c(/N=C/C2=C(O)CC(C)(C)CC2=O)sc(C)c1C	62*	0	0	1	1	7	16	ATG4B confirm=69*
CC1SCC(=O)N(CC(=O)NCc2ccccc2)C1=O (stereo not drawn)	-12	-1	0	-7	5	8	x
COc1ccc(C(=O)N/N=C/c2ccc(OC)c(COc3ccccc3)c2)cc1	-1	-2	-5	1	8	-1	x
